Inhibition data for 54 compounds are collected here from PubChem BioAssay AID1053197 (The Scripps Research Institute Molecular Screening Center, 2014).

The structures appear in SMILES notation. Among all 370,000 compounds or so, about 2,600 (0.7%) were called active. The list comes from a sample in which actives are over-represented; it also holds similar structures and randomly drawn compounds. A number with no mark means an inactive call.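 How the source made its calls: active means inhibition above a cutoff: mean of compounds within the control limits plus 3 SD of those (cut at about 17% in these data); inactive means the rest.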

Sialate O-acetylesterase (Homo sapiens), sequence (Q9HAT2 whole entry, looked up): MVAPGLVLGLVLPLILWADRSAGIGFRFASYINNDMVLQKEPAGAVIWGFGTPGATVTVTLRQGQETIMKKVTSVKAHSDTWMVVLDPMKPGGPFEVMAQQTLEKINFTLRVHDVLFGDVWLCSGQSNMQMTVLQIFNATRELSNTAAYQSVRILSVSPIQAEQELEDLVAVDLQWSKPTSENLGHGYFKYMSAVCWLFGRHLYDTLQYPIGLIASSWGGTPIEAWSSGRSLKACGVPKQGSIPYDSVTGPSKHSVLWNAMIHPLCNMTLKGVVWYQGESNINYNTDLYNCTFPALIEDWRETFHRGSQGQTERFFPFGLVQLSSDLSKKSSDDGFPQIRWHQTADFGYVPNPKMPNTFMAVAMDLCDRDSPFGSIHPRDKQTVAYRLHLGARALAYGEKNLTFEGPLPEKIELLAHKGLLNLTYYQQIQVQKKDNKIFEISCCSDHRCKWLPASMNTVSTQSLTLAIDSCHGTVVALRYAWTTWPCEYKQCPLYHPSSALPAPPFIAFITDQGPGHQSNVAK

The assay addresses Sialate O-acetylesterase (Homo sapiens) (UniProt Q9HAT2). The experiment in a line: human SIAE inhibitors, primary screen, biochemical, fluorescence polarization, FP-Rh probe, 1536-well HTS (AID 1053197).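 Further: 0% = plate median of compound wells and 100% = probe without SIAE protein.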 The conditions noted are these: SIAE FP-Rh probe binding, at 9.66 µM, hits give high values.
Consider `CCC1(C)COC(c2ccc(OC)c(OC)c2)OC1` (centres undefined), for which the inhibition (in general, the relative decrease from the control value, in per cent) was -0.64%.

On to `O=C(CSc1nc2ccccc2s1)NN=Cc1ccc(O)cc1O`, for which the inhibition was 7.21%.

For `CS(=O)(=O)N1CCN(C(=O)CSc2ccccc2)CC1`, the inhibition is -3.36%. Next, `CCC(C)[C@@H](C(=O)OC)N(CCc1cn(Cc2ccccc2)nn1)S(=O)(=O)c1ccccc1Br` (some centres undefined): -2.68%; `O=C(CSc1nc2ccccc2n1Cc1ccccc1)NNC(=S)Nc1ccccc1`: 2.33%. Next, `COc1cc(NC(=O)C2CCCN(S(=O)(=O)c3ccc(C(C)(C)C)cc3)C2)cc(OC)c1` (centres undefined): -0.78%; `CC(=O)Nc1cccc(Nc2ccc(C#N)cc2)c1`: 7.95%; `NS(=O)(=O)c1ccc(NC(=S)NC(=O)c2cccnc2)cc1`: 1.85%.

Consider `Cc1ccc(-c2csc(NCCc3nc4cc(Cl)c(Cl)cc4n3CCOCCO)n2)cc1`, for which the inhibition was 1.85%. Next, `C=CS(=O)(=O)N(Cc1nnn(Cc2ccccc2)c1Br)[C@H](C(=O)OC)C(C)C`: 2.36%; `CCN(C(=O)COC(=O)c1cc(S(=O)(=O)N2CCc3ccccc32)ccc1OC)C1CCS(=O)(=O)C1` (centres undefined): -1.8%. `C=C(C)C#CC(Cc1ccccc1)N(CC1CC1)/C(N)=N/C(=O)OCc1ccccc1` (centres undefined): the inhibition is 8.05%. As for `CCC(=O)N1CCC(C(N)=O)(N2CCCCC2)CC1`, the inhibition is -0.17%. Next, `CCn1c(=S)[nH]c2cc(S(=O)(=O)N3CCOCC3)ccc21`: -1%.

Turning to `COc1ccc2nc(Nc3nc4cc5c(cc4s3)OCCO5)sc2c1`, the inhibition is 21.1% (active). Next, `O=C1CCC2(CCC(c3ccc(Cl)cc3)CC2)N1CCO` (centres undefined): 6.92%.

Take `C=C(C)C#CC(Cc1ccccc1)NCC1CC1` (centres undefined): the inhibition is 4.41%.

Consider `N[C@@H](Cc1ccccc1)C(=O)N1CCC[C@@H]1C(=O)N1CCC2CCN(S(=O)(=O)c3ccccc3)CC21` (some centres undefined), for which the inhibition is 1.02%. Next, `Cn1cccc1/C=N/NC(=O)CNc1cccc2ccccc12`: 18.6% (active).

As to `CCc1ccc(NC(=O)C(C)OC(=O)/C=C/c2cccc([N+](=O)[O-])c2)cc1` (centres undefined), the inhibition is -4.1%. As to `O=C(Nc1cccc(Cc2ccccc2)c1)Nc1ccc2nc([C@@H]3O[C@H](CO)[C@@H](O)[C@H](O)[C@H]3O)[nH]c2c1`, the inhibition is 21% (active). As to `S=C(Nc1ccc(Br)cc1Cl)NC1CCN(Cc2ccccc2)CC1`, the inhibition is 5.25%. For the compound `S=C(NCCCc1cnc[nH]1)NCCCN(Cc1ccc(Cl)c(Cl)c1)c1ccc(Br)cn1`, the inhibition was 38.7% (active).

For `CCOc1cc(N2CCOCC2)c(OCC)cc1NC(=O)C1=NN(c2cccc(C)c2)C(=O)CC1`, the inhibition is 7.16%. Next, `COc1ccc2[nH]c(=S)cc(C)c2c1`: 23.9% (active); `COC(=O)C1=C(C(=O)OC)C2(OC1c1ccc(Br)cc1)C(=O)c1ccccc1C2=O` (centres undefined): 14.3%; `CN(C)[C@H]1CCN(c2cccc3c2S(=O)(=O)N2CC[C@H](C2)O3)C1`: -4.89%.

For `CCN(CC)C(=O)CC[C@@H]1CC[C@]2(CCCN(S(=O)(=O)C3CCCCC3)C2)O1`, the inhibition is 0.62%.

As for `C=CCN1C(=O)[C@@H](CC(=O)N2CCN(C(=O)c3ccco3)CC2)[C@]2(C(=O)OC)CCCCC=C12`, the inhibition was 2.59%. Next, `Cc1ccc(N=C2NC(=O)/C(=C/C=C/c3ccco3)S2)cc1C`: 27.6% (active). Next, `Cc1nc(NC(=O)C(C)(C)C)sc1[N+](=O)[O-]`: -3.66%. Next, `CCN(/N=C/c1ccc(N(C)C)cc1)c1nc2ccccc2[nH]1`: 4.94%; `O=C(CC[C@H]1O[C@@H](n2ccc(=O)[nH]c2=O)[C@H](O)[C@@H]1O)N[C@H](Cc1ccccc1)C(=O)NCc1ccco1`: 1.02%; `Cc1nn(-c2ccccc2)c(C)c1NC(=O)COC(=O)c1cc(Cl)ccc1O`: -4.36%. As for `Cc1cc(NS(=O)(=O)c2ccc(NC(=O)CSc3nnc(SCc4ccc(F)cc4)s3)cc2)nc(C)n1`, the inhibition is -8.85%.

For the compound `COC(=O)CN1C(=O)C(O)=C(C(C)=O)C1c1ccc([N+](=O)[O-])cc1` (centres undefined), the inhibition was -9.46%. Next, `O=C1CC(c2ccc3c(c2)OCO3)N=C2N(CC3CC3)C/C(=C/c3ccccc3)N12` (centres undefined): 6.68%; `Cn1c(NN)nc2sc3c(c2c1=O)CCC3`: 41.8% (active). Next, `CC(C)CNS(=O)(=O)CC1NCCc2ccccc21` (centres undefined): -2.16%; `Oc1ccc(N2CCN(C(=S)NCc3ccccc3)CC2)cc1`: 10.2%; `Cc1cccc(C)c1NC(=O)CN(C)C(=O)CCC(=O)c1ccccc1`: 19.1% (active). Next, `Cc1ccc(Cn2cc(CN3[C@@H](C)COc4cc(Br)ccc4S3(=O)=O)nn2)cc1`: -0.41%. Turning to `COc1ccc2[nH]cc(CCN3C(=O)c4ccc(C(=O)O)cc4C3=O)c2c1`, the inhibition is 11.4%.

As to `CN(CCO)c1cccc2c1S(=O)(=O)N(Cc1cn(Cc3ccc(C(F)(F)F)cc3)nn1)Cc1ccccc1O2`, the inhibition is -1.94%. With `CN(C)Cc1cn(-c2ccc(-c3noc4c3C(=O)N(CC(=O)N3CCOCC3)CC4)cc2)nn1`, the inhibition is -2.28%. Next, `Cc1cccc(C)c1NC(=O)COC(=O)c1c(C)nn(-c2ccccc2)c1C`: 2.02%; `CCn1c(SC)nc(O)c(C(c2ccc(OC)c(O)c2)c2c(O)nc(SC)n(CC)c2=O)c1=O`: 26.7% (active); `CCOC(=O)C1CCN(C(=O)C(C)(C)NC(=O)Nc2ccc(F)c(F)c2)CC1`: 0.69%. Next, `CCN(/N=C/c1ccccc1)c1cc(=O)n(C)c(=O)[nH]1`: 10.2%; `Nc1ccc2nc3c(=O)[nH]c(=S)[nH]c3nc2c1`: 31.8% (active).

In the case of `O=C(CSc1nc2sc3c(c2c(=O)n1-c1ccccc1)CCCC3)NN=Cc1ccc(OCc2ccccc2)cc1`, the inhibition is 8.02%. On to `Cc1nc(-c2ccc(Cl)cc2)sc1C1(C)CC(c2ccc(Br)cc2)=NO1` (centres undefined), for which the inhibition is -4.52%.

On to `CCCC1CCC2(CCCN2CCOC(=O)NCc2ccccc2)CC1` (centres undefined), for which the inhibition is -1.37%. On to `O=C(c1cccnc1)N1CCN(S(=O)(=O)c2cccs2)CC1`, for which the inhibition was 4.01%.
